High-throughput results: PubChem, The Scripps Research Institute Molecular Screening Center
CHO-K1 Ca antag: M1 antagonist counterscreen hit in parental CHO-K1 cells | ATP-induced calcium, Fluo-8 fluorescence | inhibition, % at 3 µM | 0.6% of 360,000 active | AID 602250;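 active = inhibition above a per-plate cutoff, the plate's mean sample inhibition plus 3 SD, cut at about 24% in these data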
CHRM1 PAM: potentiates human M1 receptor response to acetylcholine; P11229; CHO-K1 hM1, Fluo-8 calcium fluorescence, ACh EC20; 0% = ACh EC20, 100% = maximal ACh; activation, % at 3 µM; 0.088% of 360,000 active; AID 588819; in the data active = activation above about 19%, passing the limit was not always enough
Target sequence (P11229 whole entry, looked up): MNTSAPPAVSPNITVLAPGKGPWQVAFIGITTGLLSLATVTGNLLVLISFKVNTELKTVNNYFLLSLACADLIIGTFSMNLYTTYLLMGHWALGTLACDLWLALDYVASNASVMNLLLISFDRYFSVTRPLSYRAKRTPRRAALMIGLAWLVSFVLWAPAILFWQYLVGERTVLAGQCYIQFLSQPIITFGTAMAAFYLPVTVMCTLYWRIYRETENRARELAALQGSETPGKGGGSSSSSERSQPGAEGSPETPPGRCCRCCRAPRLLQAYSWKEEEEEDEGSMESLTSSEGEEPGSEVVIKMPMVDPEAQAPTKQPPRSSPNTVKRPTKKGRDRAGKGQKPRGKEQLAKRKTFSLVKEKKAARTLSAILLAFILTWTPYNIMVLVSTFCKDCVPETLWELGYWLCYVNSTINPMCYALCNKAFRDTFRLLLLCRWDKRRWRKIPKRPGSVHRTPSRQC
M1 ag: human M1 muscarinic receptor agonism; P11229; CHO-K1 hM1, Fluo-8 calcium fluorescence, agonist mode; 0% DMSO, 100% acetylcholine EC100; activation, % at 3 µM; 0.33% of 360,000 active; AID 588814;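 active = activation above the run's mean compound activation plus 3 SD, cut at about 16% in these data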;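 also: peak over basal fluorescence ratio within a 140 s kinetic read after compound addition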
M1 PAM parental: M1 PAM counterscreen hit in parental CHO-K1 cells; AID 602247; ATP EC20, Fluo-8 calcium fluorescence; 0% at ATP EC20, 100% at ATP max; activation, % at 3 µM; 0.02% of 360,000 active;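 active = activation above the run cutoff, the mean activation of all test compounds plus 3 SD, cut at about 40% in these data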;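 also: peak over basal fluorescence ratio in a 140 s read after ATP addition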
CHO-K1 Ca ag: counter-screen for M1 agonists: effect in parental CHO-K1 cells. Fluo-8 calcium fluorescence; scaled to maximal ATP response, vehicle zero. activation, % at 3 µM. 0.48% of 360,000 active. AID 602248; in the data active = activation above about 15%;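 also: untransfected CHO-K1 host cells lacking M1 receptor as counterscreen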
M1 antag: antagonists of human M1 muscarinic receptor; P11229; CHO-K1 hM1, Fluo-8 calcium fluorescence, ACh EC80 antagonist; inhibition, % at 3 µM; 1.3% of 360,000 active; AID 588852;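 active = percent inhibition above its own plate's cutoff, namely the mean of that plate's compound wells plus 3 SD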;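 also: peak over basal fluorescence ratio during 140 s after agonist addition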
A number is an active result; i = inactive; nt = not tested or not shown. The list is not random: actives were taken first. Their share in the collection is about 2.3%.

SMILES	CHO-K1 Ca antag	CHRM1 PAM	M1 ag	M1 PAM parental	CHO-K1 Ca ag	M1 antag
CN(C)CCNC(=O)C1(C)Cc2c(-c3cccc(C(F)(F)F)c3)ccnc2O1 (centres undefined)	i	i	i	i	i	i
CC1CCN(C(=O)CCS(=O)(=O)c2cc3c(cc2Cl)NC(=O)CO3)CC1	i	i	i	i	i	i
Cc1nc(-c2ccccc2)sc1C1(C)CC(c2ccc(OC(F)(F)F)cc2)=NO1 (centres undefined)	i	i	i	i	i	i
CCOC(=O)c1sc(=S)n(-c2ccc(Cl)cc2)c1C	i	i	i	i	i	i
CN(C)CCC(=O)C(Cc1ccccc1)c1ccccc1 (centres undefined)	i	i	i	i	i	73
O=C(O)c1cn2c3c(ccc(Cl)c3c1=O)OCC2	i	26.0	i	i	i	i
CC(NCc1ccc(S(N)(=O)=O)cc1)C(=O)NCc1ccccc1 (centres undefined)	i	i	i	i	i	i
Cc1ccc(C(=O)NNC(=O)CSc2n[nH]c(-c3cccnc3)n2)cc1	i	i	i	i	i	i
OC(COCC1CC=CCC1)Cn1cnc2ccccc21 (centres undefined)	i	23.7	i	i	i	i
CC(C)(C)OC(=O)NCc1ccc(CNC(=O)c2nc[nH]c2C(=O)NCc2ccccc2)cc1	i	i	i	i	i	i
Cc1cc(C)nc(/N=C(\N)N2CCCCCC2)n1	i	i	i	i	i	29.9
CCOc1cc(NS(=O)(=O)c2ccc(NC(C)=O)cc2)c(OCC)cc1NC(=O)c1cccs1	i	i	i	i	i	i
Clc1ccc(C(c2cccs2)N2CCNCC2)cc1 (centres undefined)	i	i	i	i	i	45
Cc1ccc(Cl)cc1N1CCN(C(=O)CN2C(=O)c3cccc4cccc2c34)CC1	25.5	i	i	i	i	i
CC1CC(C)CN(CCOCCSc2ccc(Cl)cc2)C1 (centres undefined)	i	i	i	i	i	35
CCc1ccc(N2CC(C(=O)Nc3cccc(S(=O)(=O)N4CCCC4)c3)CC2=O)cc1 (centres undefined)	i	i	i	i	i	i
COc1ccc(NS(=O)(=O)c2cccc(C(=O)N(C)CC(=O)Nc3ccc(C)cc3)c2)cc1	i	i	i	i	i	i
CCn1ccnc1CNC(=O)c1ccc2oc(C(C)C)nc2c1	i	i	i	i	i	57
CN(C)CCCN(C(=O)c1cc(Cl)sc1Cl)c1nc2cc3c(cc2s1)OCO3	i	i	i	i	i	96
CC[N+](C)(CC)CCC/C(=N/O)C(O)(c1ccccc1)c1ccccc1	i	i	i	i	i	64
COc1ccc(S(=O)(=O)Nc2ccc(Cc3ccncc3)cc2)cc1OC	i	i	i	i	i	i
Cc1ccc(C(=O)NCC(=O)Nc2ccc(Cl)cc2)s1	i	i	i	i	i	i
CCOc1ccc(N(CC(=O)Nc2ccccc2OC)S(=O)(=O)c2ccccc2)cc1	i	i	i	i	18	i
CC1Cc2ccccc2N1C(=O)CSc1nc2c(c(=O)n(C)c(=O)n2C)n1Cc1ccccc1 (centres undefined)	i	i	i	i	i	41
CCOc1ccc(C(=O)NC2CC3CCCC(C2)N3CC(C)C)cc1 (centres undefined)	i	i	i	i	i	39.9
SMILES	CHO-K1 Ca antag	CHRM1 PAM	M1 ag	M1 PAM parental	CHO-K1 Ca ag	M1 antag
CCOC(=O)C1CC(=NO)c2ccc(OC)c(OC)c2C1 (centres undefined)	i	i	i	i	i	i
COc1ccccc1N=C1NC(=O)/C(=C/c2ccc(N(C)C)cc2)S1	29	i	22	i	32	i
CN(C)S(=O)(=O)c1ccc(Cl)c(C(=O)NNC(=O)Cn2ccc(C(F)(F)F)n2)c1	i	i	i	i	i	i
COc1cc(CN2CCc3ccc(NC(=O)CCc4ccccc4OC)cc3C2)ccc1O	i	i	i	i	i	i
CCOc1ccc(N2CC(C(=O)N3CCN(c4ccccn4)CC3)CC2=O)cc1 (centres undefined)	i	i	i	i	i	i
Cc1nnc2ccc(-c3cccc(NS(=O)(=O)c4ccccc4Cl)c3)nn12	i	i	i	i	i	i
COc1ccc(CNc2ncnc3sccc23)cc1	i	i	i	i	i	31.2
COc1cccc(S(=O)(=O)N(C)C[C@@H]2Oc3ncc(C#CCN(C)C)cc3C(=O)N([C@H](C)CO)C[C@H]2C)c1	i	i	i	i	i	48.7
